In paper PMC7862700, “An all-to-all approach to the identification of sequence-specific readers for epigenetic DNA modifications on cytosine” one finds binding signal data, which are given here for two sequences.

Experiment in all cases: DAPPL (digital affinity profiling via proximity ligation, sequencing); 10 mM Tris-HCl pH 7.5, 50 mM NaCl, 1 mM DTT, 4% glycerol, room temperature, 30 min; GST-TFs on glutathione beads, 16-mer random dsDNA library, 0.1% formaldehyde crosslink after washing; high values mean tight binding
Settings in all cases: protein: recombinant; tags: N-terminal GST; dsDNA, one strand shown

Test [1] concerns the target T1, FLI1 (Homo sapiens, UniProt Q01543 1-452).
T1 sequence: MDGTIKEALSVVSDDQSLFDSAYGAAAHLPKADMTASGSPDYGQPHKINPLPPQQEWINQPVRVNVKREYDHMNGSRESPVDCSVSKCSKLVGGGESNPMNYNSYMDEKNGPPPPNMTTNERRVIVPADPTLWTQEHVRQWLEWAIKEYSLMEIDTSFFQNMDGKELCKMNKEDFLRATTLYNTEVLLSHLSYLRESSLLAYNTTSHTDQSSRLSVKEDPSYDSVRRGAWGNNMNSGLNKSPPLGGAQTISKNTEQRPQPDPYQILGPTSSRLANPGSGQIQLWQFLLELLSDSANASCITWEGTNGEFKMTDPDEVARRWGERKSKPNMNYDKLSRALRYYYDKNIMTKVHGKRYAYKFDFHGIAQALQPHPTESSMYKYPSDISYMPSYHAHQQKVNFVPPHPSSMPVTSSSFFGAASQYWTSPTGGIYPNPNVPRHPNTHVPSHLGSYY
A digest of the protocol:
(§1)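 Each value of binding signal is a hexamer's read frequency for a factor divided by the same hexamer's frequency in the tag-only sample. Barcoded, bead-captured GST fusions of human transcription factors made in yeast were pooled with that sample and incubated with 200 nmole of a random double-stranded 16-mer DNA library in Tris/NaCl/DTT/glycerol buffer at room temperature for 30 min. Washing, 0.1% formaldehyde crosslinking, proximity ligation, PCR and Illumina NextSeq500 sequencing followed.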

For test [2], the target named is T2, ELK1 (Homo sapiens, UniProt P19419 1-428).
T2 sequence: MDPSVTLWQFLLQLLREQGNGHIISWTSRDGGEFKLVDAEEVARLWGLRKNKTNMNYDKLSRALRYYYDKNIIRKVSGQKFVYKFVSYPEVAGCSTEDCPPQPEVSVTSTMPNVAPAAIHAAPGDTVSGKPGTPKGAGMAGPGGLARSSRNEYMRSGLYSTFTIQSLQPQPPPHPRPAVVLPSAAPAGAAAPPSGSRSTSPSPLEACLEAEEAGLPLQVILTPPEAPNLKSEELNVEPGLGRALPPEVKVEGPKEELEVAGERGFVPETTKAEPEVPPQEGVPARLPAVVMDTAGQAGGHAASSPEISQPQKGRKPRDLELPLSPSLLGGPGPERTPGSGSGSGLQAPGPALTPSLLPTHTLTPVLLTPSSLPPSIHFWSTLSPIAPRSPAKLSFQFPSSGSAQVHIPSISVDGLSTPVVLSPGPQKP
The essentials:
as §1

The target of test [3] is T3, GABPA (Homo sapiens, UniProt Q06546 1-454).
T3 sequence: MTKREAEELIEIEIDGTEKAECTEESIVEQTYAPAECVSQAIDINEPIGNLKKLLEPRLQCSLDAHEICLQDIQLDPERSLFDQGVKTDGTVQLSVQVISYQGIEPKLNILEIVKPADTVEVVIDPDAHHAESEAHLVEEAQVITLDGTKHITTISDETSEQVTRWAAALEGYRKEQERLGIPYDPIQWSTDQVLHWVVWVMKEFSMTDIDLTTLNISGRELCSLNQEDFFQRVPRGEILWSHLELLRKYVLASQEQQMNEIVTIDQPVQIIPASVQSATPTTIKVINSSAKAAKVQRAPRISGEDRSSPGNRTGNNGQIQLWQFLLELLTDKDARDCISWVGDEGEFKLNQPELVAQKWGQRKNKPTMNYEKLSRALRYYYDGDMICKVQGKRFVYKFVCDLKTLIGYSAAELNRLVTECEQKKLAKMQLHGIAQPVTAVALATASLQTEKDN
A digest of the protocol:
as §1

Test [4] concerns the target T4, ERG (Homo sapiens, UniProt P11308 1-479).
T4 sequence: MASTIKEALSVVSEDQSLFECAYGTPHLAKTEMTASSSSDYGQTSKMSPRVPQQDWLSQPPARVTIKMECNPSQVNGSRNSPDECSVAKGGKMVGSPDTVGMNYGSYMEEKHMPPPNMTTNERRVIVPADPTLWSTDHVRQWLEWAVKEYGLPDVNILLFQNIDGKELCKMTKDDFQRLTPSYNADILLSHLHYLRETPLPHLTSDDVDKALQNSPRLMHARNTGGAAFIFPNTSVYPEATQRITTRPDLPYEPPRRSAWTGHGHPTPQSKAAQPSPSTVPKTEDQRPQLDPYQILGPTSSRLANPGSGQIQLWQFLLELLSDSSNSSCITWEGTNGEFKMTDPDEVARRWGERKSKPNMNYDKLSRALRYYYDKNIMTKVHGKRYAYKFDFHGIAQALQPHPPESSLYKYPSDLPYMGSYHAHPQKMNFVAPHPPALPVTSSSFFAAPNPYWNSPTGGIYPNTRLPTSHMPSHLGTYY
The essentials: as §1

The target of test [5] is ELF1 (Homo sapiens, UniProt P32519 1-619). A digest of the protocol:
as §1

The target in test [6] is T5, EHF (Homo sapiens, UniProt Q9NZC4 1-300).
T5 sequence: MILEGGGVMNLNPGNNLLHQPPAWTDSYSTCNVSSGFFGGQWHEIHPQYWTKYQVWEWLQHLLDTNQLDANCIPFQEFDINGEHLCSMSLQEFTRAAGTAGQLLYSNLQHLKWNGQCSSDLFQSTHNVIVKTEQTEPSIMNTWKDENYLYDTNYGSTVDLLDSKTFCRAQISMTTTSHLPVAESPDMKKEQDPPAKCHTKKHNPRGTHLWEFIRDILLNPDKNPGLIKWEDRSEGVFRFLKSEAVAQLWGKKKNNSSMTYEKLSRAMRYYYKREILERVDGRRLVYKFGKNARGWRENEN
The essentials:
as §1

Test [7] deals with SPI1 (Homo sapiens, UniProt P17947 1-270). A digest of the protocol: as §1
Test [8] concerns the target SPIB (Homo sapiens, UniProt Q01892 1-262). The essentials:
as §1

The target of test [9] is T6, ELK3 (Homo sapiens, UniProt P41970 1-407).
T6 sequence: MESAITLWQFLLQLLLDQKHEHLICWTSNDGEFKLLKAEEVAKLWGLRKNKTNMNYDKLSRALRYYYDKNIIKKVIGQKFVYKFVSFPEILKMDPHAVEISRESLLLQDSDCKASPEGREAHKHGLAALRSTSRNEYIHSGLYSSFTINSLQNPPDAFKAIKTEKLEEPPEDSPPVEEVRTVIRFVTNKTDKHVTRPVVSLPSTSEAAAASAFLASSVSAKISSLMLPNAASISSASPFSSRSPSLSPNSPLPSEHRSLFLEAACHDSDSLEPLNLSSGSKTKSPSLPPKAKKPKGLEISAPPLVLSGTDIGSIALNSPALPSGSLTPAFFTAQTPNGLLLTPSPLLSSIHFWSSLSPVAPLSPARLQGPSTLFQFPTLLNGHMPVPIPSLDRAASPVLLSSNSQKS
A digest of the protocol: as §1

The target of test [10] is T7, FEV (Homo sapiens, UniProt Q99581 1-238).
T7 sequence: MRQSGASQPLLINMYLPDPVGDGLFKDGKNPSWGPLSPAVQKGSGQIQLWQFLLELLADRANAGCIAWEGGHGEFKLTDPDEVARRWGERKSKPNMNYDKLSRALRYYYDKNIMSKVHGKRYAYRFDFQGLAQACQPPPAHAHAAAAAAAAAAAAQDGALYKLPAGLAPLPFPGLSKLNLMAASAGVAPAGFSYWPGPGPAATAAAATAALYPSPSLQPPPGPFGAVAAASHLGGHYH
A digest of the protocol:
as §1

Test [11] addresses ETV5 (Homo sapiens, UniProt P41161 1-510). The essentials:
as §1

For test [12], the target named is T8, SPIC (Homo sapiens, UniProt Q8N5J4 1-248).
T8 sequence: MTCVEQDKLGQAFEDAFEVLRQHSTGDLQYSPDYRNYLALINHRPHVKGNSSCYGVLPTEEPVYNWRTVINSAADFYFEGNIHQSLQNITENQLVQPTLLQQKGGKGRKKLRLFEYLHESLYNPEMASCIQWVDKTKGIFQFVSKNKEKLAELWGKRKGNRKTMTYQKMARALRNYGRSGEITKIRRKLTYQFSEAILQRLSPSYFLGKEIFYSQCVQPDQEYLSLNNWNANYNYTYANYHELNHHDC
The essentials:
as §1

The target of test [13] is ELF4 (Homo sapiens, UniProt Q99607 1-663). A digest of the protocol: as §1
The target of test [14] is T9, ELK4 (Homo sapiens, UniProt P28324-2 1-405).
T9 sequence: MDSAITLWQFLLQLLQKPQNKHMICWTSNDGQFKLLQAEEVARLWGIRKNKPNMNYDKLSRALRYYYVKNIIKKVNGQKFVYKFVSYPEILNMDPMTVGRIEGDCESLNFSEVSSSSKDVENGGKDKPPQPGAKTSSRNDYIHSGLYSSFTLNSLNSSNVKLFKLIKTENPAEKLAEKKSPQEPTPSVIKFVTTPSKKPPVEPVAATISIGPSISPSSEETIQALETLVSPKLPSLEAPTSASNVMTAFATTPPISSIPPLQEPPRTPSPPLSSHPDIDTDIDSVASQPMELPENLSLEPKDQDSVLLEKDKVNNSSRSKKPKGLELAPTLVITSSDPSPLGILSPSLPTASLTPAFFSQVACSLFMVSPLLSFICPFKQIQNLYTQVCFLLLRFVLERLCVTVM
The essentials: as §1

In test [15] the target is T10, ETV2 (Homo sapiens, UniProt O00321 1-342).
T10 sequence: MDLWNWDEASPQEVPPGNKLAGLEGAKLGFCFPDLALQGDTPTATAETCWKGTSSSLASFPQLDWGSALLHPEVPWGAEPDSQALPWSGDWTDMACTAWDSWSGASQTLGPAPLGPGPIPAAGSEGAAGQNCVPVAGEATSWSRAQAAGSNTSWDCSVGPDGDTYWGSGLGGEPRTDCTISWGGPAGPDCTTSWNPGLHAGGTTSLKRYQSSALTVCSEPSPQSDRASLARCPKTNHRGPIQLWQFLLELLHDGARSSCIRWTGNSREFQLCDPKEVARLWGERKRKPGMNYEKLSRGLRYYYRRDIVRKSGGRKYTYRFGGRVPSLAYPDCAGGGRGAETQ
The essentials: as §1

Test [16] deals with T11, ELF3 (Homo sapiens, UniProt P78545 1-371).
T11 sequence: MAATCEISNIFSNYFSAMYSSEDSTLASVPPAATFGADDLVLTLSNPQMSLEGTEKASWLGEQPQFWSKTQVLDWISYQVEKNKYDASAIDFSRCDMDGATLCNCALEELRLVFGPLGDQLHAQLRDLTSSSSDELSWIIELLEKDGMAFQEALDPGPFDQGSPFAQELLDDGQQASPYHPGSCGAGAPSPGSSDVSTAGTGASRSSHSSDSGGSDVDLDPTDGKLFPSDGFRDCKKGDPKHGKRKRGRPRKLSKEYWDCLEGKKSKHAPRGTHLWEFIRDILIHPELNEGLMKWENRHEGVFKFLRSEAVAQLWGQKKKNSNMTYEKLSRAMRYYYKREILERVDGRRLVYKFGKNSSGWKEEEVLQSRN
The essentials: as §1

The target in test [17] is ETV1 (Homo sapiens, UniProt P50549 1-477). The essentials: as §1
Chain of ETV1 (P50549 whole entry): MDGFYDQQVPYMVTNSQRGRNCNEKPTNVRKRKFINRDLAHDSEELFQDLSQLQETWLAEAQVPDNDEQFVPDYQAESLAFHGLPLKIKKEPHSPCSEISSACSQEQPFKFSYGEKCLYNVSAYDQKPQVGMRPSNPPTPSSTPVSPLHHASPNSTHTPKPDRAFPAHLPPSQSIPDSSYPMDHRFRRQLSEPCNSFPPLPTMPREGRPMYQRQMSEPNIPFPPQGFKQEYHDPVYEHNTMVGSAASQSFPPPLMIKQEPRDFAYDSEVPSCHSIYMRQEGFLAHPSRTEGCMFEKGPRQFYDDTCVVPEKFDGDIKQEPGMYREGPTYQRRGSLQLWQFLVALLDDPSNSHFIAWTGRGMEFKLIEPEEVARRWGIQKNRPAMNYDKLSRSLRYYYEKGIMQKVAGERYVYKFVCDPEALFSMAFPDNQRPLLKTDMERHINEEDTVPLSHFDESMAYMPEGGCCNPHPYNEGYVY

Chain of ETV5 (P41161 whole entry): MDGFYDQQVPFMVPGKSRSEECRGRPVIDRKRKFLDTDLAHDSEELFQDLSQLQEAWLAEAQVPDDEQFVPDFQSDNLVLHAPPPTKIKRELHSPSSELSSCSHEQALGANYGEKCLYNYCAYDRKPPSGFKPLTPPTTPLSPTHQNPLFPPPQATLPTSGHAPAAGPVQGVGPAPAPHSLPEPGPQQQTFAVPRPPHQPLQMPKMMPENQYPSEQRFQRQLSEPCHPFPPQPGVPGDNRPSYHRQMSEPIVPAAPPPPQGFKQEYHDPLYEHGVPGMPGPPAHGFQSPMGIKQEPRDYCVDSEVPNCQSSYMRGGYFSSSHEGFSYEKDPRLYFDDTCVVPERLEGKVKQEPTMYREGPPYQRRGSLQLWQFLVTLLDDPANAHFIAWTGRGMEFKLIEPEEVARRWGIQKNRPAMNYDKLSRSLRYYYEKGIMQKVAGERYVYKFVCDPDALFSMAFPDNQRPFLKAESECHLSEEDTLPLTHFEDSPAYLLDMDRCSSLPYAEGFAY
Chain of ELF4 (Q99607 whole entry): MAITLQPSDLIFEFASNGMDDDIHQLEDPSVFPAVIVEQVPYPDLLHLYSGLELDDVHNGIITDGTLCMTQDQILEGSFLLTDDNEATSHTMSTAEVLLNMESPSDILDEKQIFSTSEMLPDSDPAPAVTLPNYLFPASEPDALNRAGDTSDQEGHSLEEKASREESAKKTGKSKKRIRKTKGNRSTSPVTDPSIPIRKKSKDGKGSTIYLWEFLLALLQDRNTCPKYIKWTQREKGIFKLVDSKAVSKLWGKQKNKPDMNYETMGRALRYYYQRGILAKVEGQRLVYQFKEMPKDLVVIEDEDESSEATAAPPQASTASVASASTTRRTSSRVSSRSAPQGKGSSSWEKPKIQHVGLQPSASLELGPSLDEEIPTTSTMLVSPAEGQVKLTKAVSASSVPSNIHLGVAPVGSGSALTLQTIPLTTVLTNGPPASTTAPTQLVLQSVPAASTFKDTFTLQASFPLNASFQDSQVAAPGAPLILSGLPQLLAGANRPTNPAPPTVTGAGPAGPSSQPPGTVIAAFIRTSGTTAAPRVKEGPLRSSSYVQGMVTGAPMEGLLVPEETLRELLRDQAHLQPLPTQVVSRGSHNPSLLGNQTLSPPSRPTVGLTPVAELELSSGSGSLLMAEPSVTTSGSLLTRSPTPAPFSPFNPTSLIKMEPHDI
Chain of SPIB (Q01892 whole entry): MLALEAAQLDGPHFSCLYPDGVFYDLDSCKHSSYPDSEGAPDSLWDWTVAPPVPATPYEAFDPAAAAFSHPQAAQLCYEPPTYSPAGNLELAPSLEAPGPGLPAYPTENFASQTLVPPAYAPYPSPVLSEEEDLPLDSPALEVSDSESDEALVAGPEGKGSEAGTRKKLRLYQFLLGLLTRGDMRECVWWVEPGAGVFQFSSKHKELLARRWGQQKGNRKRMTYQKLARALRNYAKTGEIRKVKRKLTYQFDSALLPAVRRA
Chain of ELF1 (P32519 whole entry): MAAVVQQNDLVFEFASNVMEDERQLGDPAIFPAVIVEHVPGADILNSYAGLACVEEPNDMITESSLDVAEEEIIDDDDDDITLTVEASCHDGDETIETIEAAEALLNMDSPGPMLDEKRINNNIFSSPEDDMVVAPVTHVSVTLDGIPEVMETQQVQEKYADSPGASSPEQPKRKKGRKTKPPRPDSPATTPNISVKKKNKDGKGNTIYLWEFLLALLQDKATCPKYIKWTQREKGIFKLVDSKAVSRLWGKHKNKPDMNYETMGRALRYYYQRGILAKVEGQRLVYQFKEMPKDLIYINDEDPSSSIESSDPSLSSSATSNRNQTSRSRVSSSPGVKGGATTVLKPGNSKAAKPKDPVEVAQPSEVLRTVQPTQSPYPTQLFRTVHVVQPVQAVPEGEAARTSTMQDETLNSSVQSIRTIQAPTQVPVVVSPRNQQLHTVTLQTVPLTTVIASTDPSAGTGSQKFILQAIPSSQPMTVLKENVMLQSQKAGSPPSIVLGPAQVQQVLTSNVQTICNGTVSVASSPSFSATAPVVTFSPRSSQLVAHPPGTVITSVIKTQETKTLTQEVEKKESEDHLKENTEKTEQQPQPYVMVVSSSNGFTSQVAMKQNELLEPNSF

Turning to CATGCC, the binding signal in test [1] is 1.18 fold enrichment (6-mer frequency, TF over GST control); in test [2], 1.17 fold enrichment (6-mer frequency, TF over GST control); in test [3], 1.09 fold enrichment (6-mer frequency, TF over GST control); in test [4], 1.1 fold enrichment (6-mer frequency, TF over GST control); in test [5], 1.16 fold enrichment (6-mer frequency, TF over GST control); in test [6] it was 1.16 fold enrichment (6-mer frequency, TF over GST control). The binding signal is 1.09 fold enrichment (6-mer frequency, TF over GST control) in test [7]; 1.11 fold enrichment (6-mer frequency, TF over GST control) in test [8]; 1.06 fold enrichment (6-mer frequency, TF over GST control) in test [9]; 1.13 fold enrichment (6-mer frequency, TF over GST control) in test [10]; 1.13 fold enrichment (6-mer frequency, TF over GST control) in [11]; 1.16 fold enrichment (6-mer frequency, TF over GST control) in test [12]. The binding signal in [13] was 1.16 fold enrichment (6-mer frequency, TF over GST control); in [14] it was 1.17 fold enrichment (6-mer frequency, TF over GST control); in test [15], 1.08 fold enrichment (6-mer frequency, TF over GST control); in test [16], 1.13 fold enrichment (6-mer frequency, TF over GST control); in test [17] it was 1.12 fold enrichment (6-mer frequency, TF over GST control).
Consider CCTTGT, for which the binding signal in [1] was 1.33 fold enrichment (6-mer frequency, TF over GST control); in test [2], 1.29 fold enrichment (6-mer frequency, TF over GST control); in [3], 1.25 fold enrichment (6-mer frequency, TF over GST control); in test [4], 1.37 fold enrichment (6-mer frequency, TF over GST control); in test [5], 1.23 fold enrichment (6-mer frequency, TF over GST control); in test [6], 1.24 fold enrichment (6-mer frequency, TF over GST control). Also, the binding signal in test [7] was 1.25 fold enrichment (6-mer frequency, TF over GST control); in [8] it was 1.28 fold enrichment (6-mer frequency, TF over GST control); in test [9] it was 1.18 fold enrichment (6-mer frequency, TF over GST control); in test [10], 1.09 fold enrichment (6-mer frequency, TF over GST control); in test [11], 1.32 fold enrichment (6-mer frequency, TF over GST control); in [12], 1.11 fold enrichment (6-mer frequency, TF over GST control). In addition, the binding signal in test [13] was 1.29 fold enrichment (6-mer frequency, TF over GST control); in [14], 1.37 fold enrichment (6-mer frequency, TF over GST control); in [15] it was 1.03 fold enrichment (6-mer frequency, TF over GST control); in test [16], 1.08 fold enrichment (6-mer frequency, TF over GST control); in test [17], 1.26 fold enrichment (6-mer frequency, TF over GST control).
